The values below come from PubChem BioAssay AID588819 (The Scripps Research Institute Molecular Screening Center, 2011).

Each structure is given as a SMILES string. Screen size: about 360,000 compounds; about 320 (0.089%) were called active. The sample holds actives, similar compounds and a random draw of the others, so the mix is not that of the screen. A number with no mark means an inactive call. Rule as the data show it: active = activation above about 19% (passing the limit was not always enough); inactive = the rest.

This assay deals with Muscarinic acetylcholine receptor M1 (Homo sapiens) (UniProt P11229). As to the kind of experiment: human M1 muscarinic receptor positive allosteric modulators, primary screen, CHO-K1 cells, Fluo-8 calcium fluorescence, 1536-well (AID 588819). As to conditions: CHO-K1 hM1, Fluo-8 calcium fluorescence, ACh EC20; at 3 µM; active compounds read high; 0% = ACh EC20, 100% = maximal ACh.
Sequence of Muscarinic acetylcholine receptor M1 (Homo sapiens) (P11229 whole entry, looked up): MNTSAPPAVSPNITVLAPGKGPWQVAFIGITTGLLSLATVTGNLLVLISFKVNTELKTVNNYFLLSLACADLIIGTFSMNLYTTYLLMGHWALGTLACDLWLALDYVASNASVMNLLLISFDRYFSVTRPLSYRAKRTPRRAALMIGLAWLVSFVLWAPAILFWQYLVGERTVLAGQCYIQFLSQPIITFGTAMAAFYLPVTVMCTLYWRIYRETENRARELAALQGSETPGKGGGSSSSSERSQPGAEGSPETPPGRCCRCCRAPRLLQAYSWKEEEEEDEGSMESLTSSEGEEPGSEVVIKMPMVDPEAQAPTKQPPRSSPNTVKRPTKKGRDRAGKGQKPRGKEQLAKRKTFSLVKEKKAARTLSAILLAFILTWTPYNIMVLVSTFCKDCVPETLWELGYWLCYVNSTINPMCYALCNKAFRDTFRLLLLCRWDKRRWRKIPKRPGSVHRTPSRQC
Turning to `CCC(C)NCCOCCOc1ccc(Br)cc1C` (centres undefined), the activation was -26.7%.
`COC(=O)c1ccc2nc(-c3ccc(OC)c(OC)c3)c(Cc3ccccc3)n2c1`: the activation was 2.75%.
For `CCOCCOC(=O)C1=C(C)NC(=O)NC1c1ccc2c(c1)OCO2` (centres undefined), the activation is 6.2%.
On to `O=C(NCc1ccccc1)C1=C[C@@H](c2ccccc2)C[C@@H](OCCCCO)O1`, for which the activation was 19.5%.
In the case of `COC(=O)c1ccc2nc(-c3ccc(Cl)cc3)c(Cc3cccc(F)c3)n2c1`, the activation was -0.44%.
In the case of `ONC(=Nc1ccccc1)c1ccccc1Cl`, the activation was 2.82%.
Under `Cc1n[nH]c(C)c1S(=O)(=O)N1CCCC(C(=O)Nc2ccc(Br)cc2)C1` (centres undefined) stands 3.06%; under `O=C(c1ccc(F)cc1)N1CCCC(c2nc(-c3cccs3)no2)C1` (centres undefined), 6.3%; under `COC(=O)c1ccc2nc(C3CCCCC3)c(Cc3cccc(F)c3)n2c1`, 27% (active).
Consider `Cc1ccc(CSCC(=O)N(C)CC(=O)Nc2cccc(F)c2)cc1`, for which the activation is 11.3%.
With `CCN(CC)CCn1c(=S)[nH]c2ncccc2c1=O` the figure was 1.96%.
With `Oc1cccc(C2c3[nH]c4ccccc4c3CCN2Cc2cnn(-c3ccccc3)c2)c1` (centres undefined) the figure was -6.09%; with `O=C(c1cncc(Br)c1)N1CCN(c2ccc([N+](=O)[O-])cc2)CC1`, -20%; with `COCCn1c(SCC(=O)Nc2ccccc2F)nc2c(c1=O)SCC2`, 7.02%.
In the case of `COCCn1cnc2c1c(=O)n(CC(=O)NN)c(=O)n2Cc1ccccc1`, the activation is 13.3%.
Consider `O=C(Nc1ccc(S(=O)(=O)Nc2ncccn2)cc1)c1cncc(Br)c1`, for which the activation was 0.19%.
`CC(=O)N/C(=C/c1ccc(OC(F)F)cc1)C(=O)O`: the activation was 6.97%.
On to `Nc1nnnn1/N=C/c1cccs1`, for which the activation was 1.93%.
Consider `CSCCC(NC(=O)c1ccco1)C(=O)OCC(=O)Nc1ncc(Cl)c(C)c1Cl` (centres undefined), for which the activation was 20.9% (active).
Turning to `CCn1c(CN2C(=O)CSc3ccccc32)n[nH]c1=S`, the activation is -0.34%.
On to `CC(C)CCNC(=O)C1CCCN(S(=O)(=O)c2ccc(F)cc2)C1` (centres undefined), for which the activation was 3.91%.
On to `CCOc1ccc(-n2c(N)c(C(=O)NCC3CCCO3)sc2=S)cc1` (centres undefined), for which the activation was 1.21%.
`CC(C)(C)NC(=O)COC(=O)c1cc(Cl)ccc1[N+](=O)[O-]`: the activation is 4.45%.
With `Cc1ccc(NC(=O)Cn2cccc2C2=NC(c3ccccc3)CO2)c(C)c1` (centres undefined), the activation was 6.3%.
As for `O=C(NCc1ccccc1Cl)C1CCN(S(=O)(=O)N2CCOCC2)CC1`, the activation was -0.4%.
Regarding `O=C(NNS(=O)(=O)c1c(F)cc(F)c(Cl)c1F)C12CC3CC(CC(C3)C1)C2`, the activation is -10.7%.
As to `Cc1ccc(S(=O)(=O)N2CCOCC2)cc1NC(=O)CSc1nnc(N)s1`, the activation was 3.59%.
Regarding `CCN(CC)C(=O)CSc1ncnc2c1cnn2-c1ccccc1`, the activation was 1.79%.
With `CCN(CC(=O)Nc1ccc(OC)cc1)C(=O)c1ccc(Cl)c(S(=O)(=O)N2CCCC2)c1` the figure was 9.99%.
With `Cc1nn(Cc2ccccc2)c(C)c1C(=O)NCCCN1CCCC1=O` the figure was 3.09%; with `COc1ccc(CN2CC[C@H]3C=CC[C@@H](C(=O)N4CCOCC4)[C@H]3C2=O)cc1OC`, 1.94%.
As for `COC(=O)c1ccc2ccccc2c1OC1OC(CO)C(O)C(O)C1NC(C)=O` (centres undefined), the activation was 9.3%.
With `CC(C)(C)NC(=O)Cn1c(SCC(=O)Nc2nccs2)nc2ccccc21`, the activation was 2.24%.
Turning to `O=C(O)c1cccc(S(=O)(=O)Nc2ccc(O)cc2Sc2nc3ccccc3s2)c1`, the activation was 31.9% (active).
Under `CC(C)c1ccc2c(c1)c(SC(C)(C)C)c(CC(C)(C)C(=O)O)n2Cc1ccc(Cl)cc1` stands -0.45%; under `CSc1ccc(S(=O)(=O)NCC(=O)OCC(=O)NC2(C#N)CCCCC2)cc1[N+](=O)[O-]`, 3.7%.
For the molecule `Cc1ccc2oc(=O)c3cnn(CC(=O)N4CCN(c5ccccn5)CC4)c3c2c1`, the activation is -8.22%.
As to `Cc1cc(C)cc(N(CC(=O)NC2CCCC2)C(=O)CCC(=O)Nc2nccs2)c1`, the activation is 1.06%.
Take `O=c1c2c(ncn1Cc1ccccc1)nc1n2CCC1`: the activation is 7.79%.
With `CCOC(=O)C1CCN(C(=O)c2oc3ccc(S(=O)(=O)N4CCCCCC4)cc3c2C)CC1` the figure was 1.16%.
`COCCNC(=O)NC(=O)COC(=O)C1(c2ccc(Cl)cc2)CC1`: the activation was -0.78%.
Turning to `CCOC(=O)C(=O)C1C(=O)Nc2ccccc21` (centres undefined), the activation is 1.1%.
With `COc1ccccc1C(=O)Nc1nc2nc(-c3ccccc3)cc(=O)n2[nH]1` the figure was 10.9%; with `CS(=O)(=O)N(CC(=O)NC1CCCC1)Cc1ccc(F)cc1`, 0.34%; with `CN(CC(=O)Nc1cccc(F)c1)C(=O)CC1CCCC1`, 29.7% (active).
For `COc1cccc(Cn2cnc3c([N+](=O)[O-])c(C)c(C)cc32)c1`, the activation was -0.11%.
For `CC1(c2nnc(-c3ccncc3)o2)CC(c2cccnc2)=NO1` (centres undefined), the activation was -4.79%.
Under `CCOCc1nnc(NC(=O)CSc2ccc(C)cc2)s1` stands 3.8%; under `CCCC(=O)Nc1nnc(-c2ccccc2)o1`, 28.9% (active); under `O=C(O)Cc1csc(NC(=O)CSc2nnnn2-c2ccc(O)cc2)n1`, 11.2%.
Under `O=C(CCC(=O)N1CCN(S(=O)(=O)c2ccc(Cl)cc2)CC1)NCc1cccc(C(F)(F)F)c1` stands -4.55%.
Take `Cc1ccc(CN2CCN(c3ccccc3Cl)CC2)o1`: the activation is 5.74%.
Take `CN(C)CCN(Cc1ccccc1)S(=O)(=O)c1csc(C(N)=O)c1`: the activation is 10.5%.
Consider `CC1CCN(c2ccc([N+](=O)[O-])c(SCCO)c2)CC1`, for which the activation was 2.03%.
For the molecule `Nc1nnnn1/N=C/c1cccc(Br)c1`, the activation is 11.8%.
For the molecule `CC(C)c1nc2ccc(C(=O)O)cc2[nH]1`, the activation was 31.2% (active).
With `CCCC(C)NC(=O)C1CCN(C(=O)C2CC(=O)N(c3ccc(C)cc3)C2)CC1` (centres undefined) the figure was 14.6%; with `CCOC(=O)c1cc2occc2n1CC(=O)N1CCN(C(=O)c2ccco2)CC1`, 0.31%.
With `O=C(C(NS(=O)(=O)c1cccc2nsnc12)c1ccccc1)N1CCN(c2ccccn2)CC1` (centres undefined), the activation is -10.2%.
As for `COCCCNC(=O)C1CC(=O)N(c2ccc(C)cc2)C1` (centres undefined), the activation is 1.45%.
Take `Cc1c(Cl)cnc(NC(=O)COC(=O)C2CCCC2)c1Cl`: the activation was 4.9%.
For `CN(c1ccccc1)S(=O)(=O)c1cccc(C(=O)NNC(=O)c2ccncc2)c1`, the activation is 1.76%.
Take `Cc1cc(=O)oc(C)c1C(=O)Nc1cnc2ccccc2c1`: the activation was 1%.
Regarding `CCOc1ccc2ccccc2c1/C=N/NC(=O)c1c(C)cc(C)[nH]c1=O`, the activation was 7.97%.
With `CNC(=O)c1nnc(Cc2ccc(Cl)cc2)o1` the figure was 5.02%; with `NC(=O)C1CCN(Cc2nc3c(Br)cc(Br)cc3c(=O)[nH]2)CC1`, 8.06%; with `CC(OC(=O)c1ccccc1OCc1ccc(Cl)cc1)C(N)=O` (centres undefined), -0.86%.
With `CCC(=O)N1CCCC1(C)C(=O)Nc1ccc2c(c1)CCN2C(C)=O` (centres undefined) the figure was 8.84%.
With `CCOc1ccc(N2CC(C(=O)N/N=C/c3sccc3C)CC2=O)cc1` (centres undefined) the figure was 1.58%; with `COc1ccc(C)cc1NC(=O)CN(C)S(=O)(=O)c1ccc2c(c1)n(C)c(=O)c(=O)n2C`, 11.7%.
As to `Oc1cccc(CCc2ccccn2)c1`, the activation is 4.71%.
As to `CCn1c(O)c(N=NC2=NC(=O)CS2)c2cc(C)ccc21`, the activation was -1.89%.
With `CCCCNCCS(=O)(=O)NCc1ccccc1` the figure was 4.18%; with `CN=C1SC(C(=O)O)CC(=O)N1C` (centres undefined), 7.37%; with `Cc1ccc(NS(=O)(=O)c2c(C)[nH]c(=O)[nH]c2=O)cc1C`, 6.73%.
As to `Cc1ccc(S(=O)(=O)NC(=O)N2CCCN(Cc3ccc(F)cc3)CC2)cc1`, the activation is 5.25%.
`COC(=O)C1=C(C)N(C(C)c2ccccc2)C(=O)/C1=C\c1ccco1` (centres undefined): the activation is 3.44%.
Consider `COc1ccc(C(=O)NCC2CCCN2S(=O)(=O)c2cccs2)cc1OC` (centres undefined), for which the activation was 6.88%.
For `O=C(Cc1ccc(NC(=O)C2CCCN(C(=O)C3CCCCC3)C2)cc1)Nc1cccc(C(=O)N2CCCCC2)c1` (centres undefined), the activation was 3.87%.
As to `C/C(=N/NC(=O)c1ccn(C)n1)c1ccncc1`, the activation was 33.2% (active).
With `Nc1ncnc2c1ncn2[C@@H]1O[C@H](CNC(=O)[C@H](N)Cc2cccnc2)[C@@H](O)[C@H]1O` the figure was 2.46%; with `CC1CC(=O)Nc2ccccc2N1C(=O)COc1ccc2cc(Br)ccc2c1` (centres undefined), 12.5%; with `Cc1ccc(C(O)P(=O)(OC(C)C)c2ccc(N(C)C)cc2)cc1` (centres undefined), 9.51%.
`COc1ccc(C(=O)Nc2ccccc2C(=O)NCc2ccco2)cc1`: the activation was 30.1% (active).
As for `O=C(Cn1nc(Cc2cccnc2)c2ccccc2c1=O)NCC1COc2ccccc2O1` (centres undefined), the activation is 9.27%.
As to `O=C1Nc2ccc(Br)cc2/C1=N/N=C/C1=C(N2CCOCC2)C(=C\c2ccccc2)/CC1`, the activation is 19.2% (active).
In the case of `CCCc1cc(=O)n2[nH]c(C)c(-c3ccc(Cl)cc3)c2n1`, the activation was 12.2%.
With `CC(C)CCn1cnc2c1c(=O)n(CC(=O)NC(N)=O)c(=O)n2Cc1ccccc1` the figure was 30.3% (active); with `Cc1nc2ccc(NC(=O)c3cccc(S(=O)(=O)N4CCOCC4)c3)cc2s1`, 3.59%.
`C/C(=N/NC(=O)c1ccncc1)c1ccc2c(c1)OCO2`: the activation was 6.79%.
With `COc1ccc(CCNC(=O)CN(C)S(=O)(=O)c2ccc3nc(C)sc3c2)cc1OC`, the activation is 8.1%.
Take `O=C(c1ccco1)N1CCN(C(=O)C2CC(c3ccc(F)cc3)=NO2)CC1` (centres undefined): the activation was 25.8% (active).
For the molecule `CCOC(=O)N1CCN(C(=O)C2CC(c3ccc(F)cc3)=NO2)CC1` (centres undefined), the activation was -1.27%.
As for `COCCn1c(SCC(=O)N2CCCCCC2)nc2c(c1=O)SCC2`, the activation is 26.5% (active).
